Some test systems named below: K-562 leukemia; MALME-3M melanoma; MDA-MB-231 breast; RXF 393 renal; SF-268 CNS; SF-295 CNS; SF-539 CNS; UACC-257 melanoma; M14 melanoma; HCT-15 colon; HT29 colon; SNB-75 CNS; SNB-19 CNS; U251 CNS; PC-3 prostate; SK-MEL-5 melanoma; UACC-62 melanoma; LOX IMVI melanoma; SK-MEL-2 melanoma; SK-MEL-28 melanoma.
What all share (experiment): NCI-60 one-dose screen, 48 h (100 = growth as untreated, 0 = no growth, -100 = all killed)
Common to all, as to conditions: 10 µM

The panel holds about 83,000 compounds, 20% with a hit somewhere; the sample as a whole holds those more often.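 Cell lines were cultured in 96-well plates, exposed to a single compound concentration, and assessed for percent growth 48 hours later.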 Unmarked numbers belong to inactive results. Calls of active or inactive are those of the source. The calls were made as follows: active = growth percent below 10; inactive = the rest.

For `CCCC1(CC(=O)O)OCCc2c1[nH]c1ccccc21` (configuration not stated), the growth in the assay on K-562 leukemia was 156%; in the assay with MALME-3M melanoma, 98.8%; in the assay with MDA-MB-231 breast, 103%; with RXF 393 renal it was 100%; with SF-268 CNS, 103%; with SF-295 CNS, 102%. For the same compound, the growth with SF-539 CNS was 112%; with UACC-257 melanoma, 103%; in the assay with M14 melanoma, 112%; in the assay on HCT-15 colon it was 107%; in the assay on HT29 colon, 110%; in the assay with SNB-75 CNS, 65.8%. The growth was 128% in the assay with SNB-19 CNS; 108% with U251 CNS; 91.7% in the assay with PC-3 prostate; 100% in the assay with SK-MEL-5 melanoma; 93.2% with UACC-62 melanoma; 108% with LOX IMVI melanoma. In the assay on SK-MEL-2 melanoma, the growth was 114%.
Turning to `CSc1nn(-c2ccccc2)c2ncnc(Oc3ccccc3)c12`, the growth in the assay on K-562 leukemia was 96.5%; in the assay on MALME-3M melanoma, 104%; in the assay on MDA-MB-231 breast, 98.3%; in the assay with RXF 393 renal, 83.6%; with SF-268 CNS it was 92.5%; in the assay on SF-295 CNS, 101%. The growth is 98% with SF-539 CNS; 107% with UACC-257 melanoma; 102% in the assay on M14 melanoma; 93.2% in the assay with HCT-15 colon; 87.3% in the assay on HT29 colon; 70.1% in the assay on SNB-75 CNS. Also, the growth in the assay on SNB-19 CNS was 93.9%; in the assay with U251 CNS, 86%; in the assay with PC-3 prostate it was 98%; in the assay on SK-MEL-5 melanoma, 97%; with UACC-62 melanoma, 101%; in the assay with LOX IMVI melanoma, 98.4%. Also, in the assay on SK-MEL-2 melanoma, the growth was 80.6%.
Take `C=C(Cl)[C@@](Cl)(CBr)CC[C@@H](Br)C(C)(C)Cl`: the growth with K-562 leukemia is 8.41% (active); in the assay with MALME-3M melanoma it was 102%; with MDA-MB-231 breast, -78.2% (active); in the assay with RXF 393 renal it was -5.37% (active); with SF-268 CNS it was 1.89% (active); with SF-295 CNS, -48.4% (active). Moreover, the growth is -81.9% (active) with SF-539 CNS; -66.7% (active) in the assay on UACC-257 melanoma; 89.1% in the assay with M14 melanoma; -63.8% (active) with HCT-15 colon; -88.2% (active) in the assay on HT29 colon; -96.8% (active) in the assay with SNB-75 CNS. Also, the growth in the assay on SNB-19 CNS was -74.9% (active); with U251 CNS, -97.9% (active); in the assay on PC-3 prostate it was -92.7% (active); with SK-MEL-5 melanoma, 87.9%; in the assay with UACC-62 melanoma it was -25.9% (active); in the assay on LOX IMVI melanoma, 94.5%. Also, the growth with SK-MEL-2 melanoma was -30.8% (active).
Consider `O=C(N/N=C/c1ccccc1O)C(O)(c1ccccc1)c1ccccc1`, for which the growth is 52.9% in the assay on K-562 leukemia; 74% in the assay on MALME-3M melanoma; 60.5% with MDA-MB-231 breast; 85.2% in the assay on RXF 393 renal; 46.8% with SF-268 CNS; -12.8% (active) in the assay with SF-295 CNS. The growth with SF-539 CNS is 60.6%; in the assay with UACC-257 melanoma, 68.6%; in the assay on M14 melanoma, 57.4%; with HCT-15 colon it was 32%; in the assay with HT29 colon it was 49.7%; in the assay with SNB-75 CNS, 68.8%. The growth was 66% in the assay on SNB-19 CNS; 45.9% in the assay with U251 CNS; 55.5% with PC-3 prostate; 62.1% with SK-MEL-5 melanoma; 51.9% with UACC-62 melanoma; 25.7% with LOX IMVI melanoma. For the same compound, in the assay on SK-MEL-2 melanoma, the growth is 107%.
Take `COc1ccc(N2C(=O)C3c4[nH]c5ccc(OCc6ccccc6)cc5c4C4CCC(C(C)C)CC4C3C2=O)cc1` (configuration not stated): the growth in the assay with K-562 leukemia is 117%; in the assay with MALME-3M melanoma, 107%; in the assay with MDA-MB-231 breast it was 101%; in the assay with RXF 393 renal, 102%; in the assay on SF-268 CNS it was 96.7%; with SF-295 CNS it was 114%. Besides, the growth with SF-539 CNS is 118%; in the assay with UACC-257 melanoma, 96.1%; in the assay with M14 melanoma, 124%; with HCT-15 colon it was 16.3%; in the assay on HT29 colon, 89.3%; in the assay on SNB-75 CNS it was 31.3%. Besides, the growth was 104% in the assay with SNB-19 CNS; 18.8% in the assay on U251 CNS; 88.3% with PC-3 prostate; 99.5% in the assay with SK-MEL-5 melanoma; 94.2% with UACC-62 melanoma; 90.1% with LOX IMVI melanoma. Also, the growth in the assay on SK-MEL-2 melanoma was 101%.
Regarding `COc1cc2nc(Nc3cccc(C(=O)O)c3)nc(N)c2cc1OC`, the growth in the assay on K-562 leukemia is 108%; in the assay with MALME-3M melanoma, 111%; in the assay with MDA-MB-231 breast, 86.8%; in the assay with RXF 393 renal, 106%; in the assay on SF-268 CNS, 95.3%; with SF-295 CNS, 96.4%. For the same compound, the growth with SF-539 CNS is 97%; in the assay with UACC-257 melanoma, 97.5%; with M14 melanoma, -45.1% (active); with HCT-15 colon it was 102%; in the assay with HT29 colon, 103%; in the assay on SNB-75 CNS, 94.6%. Moreover, the growth was 102% in the assay on SNB-19 CNS; 99% in the assay with U251 CNS; 90.4% with PC-3 prostate; 99.7% in the assay on SK-MEL-5 melanoma; 96.3% with LOX IMVI melanoma; 103% in the assay on SK-MEL-28 melanoma.
Turning to `C#Cc1ccc(-n2c(/C=C/c3ccc4ccccc4c3)nc3ncccc3c2=O)cc1`, the growth is 6.94% (active) with K-562 leukemia; 39.5% in the assay with MALME-3M melanoma; 42.1% with MDA-MB-231 breast; -21.4% (active) with RXF 393 renal; 37.8% with SF-268 CNS; 19.6% with SF-295 CNS. Besides, the growth in the assay on SF-539 CNS was 70.5%; in the assay on UACC-257 melanoma it was 13%; in the assay on M14 melanoma it was 1.76% (active); in the assay with HCT-15 colon it was 25.4%; in the assay on HT29 colon it was 0.964% (active); in the assay on SNB-75 CNS, 47.3%. Also, the growth in the assay with SNB-19 CNS is 75.3%; with U251 CNS it was 43.2%; in the assay with PC-3 prostate it was 13.7%; in the assay with SK-MEL-5 melanoma, -90.3% (active); in the assay on UACC-62 melanoma it was 26.7%; with LOX IMVI melanoma, -39% (active). Besides, the growth in the assay on SK-MEL-2 melanoma was -33.2% (active).
Turning to `COc1ccccc1CNCCCN1C(=O)c2ccc3c4c(ccc(c24)C1=O)C(=O)N(CCCN)C3=O`, the growth was -22.7% (active) in the assay on K-562 leukemia; -94.1% (active) with MALME-3M melanoma; 3.16% (active) in the assay on MDA-MB-231 breast; -56% (active) in the assay with RXF 393 renal; -22.1% (active) in the assay with SF-268 CNS; -2.42% (active) with SF-295 CNS. The growth in the assay with SF-539 CNS was -87.3% (active); in the assay on UACC-257 melanoma it was -91.9% (active); with M14 melanoma, -62% (active); in the assay with HCT-15 colon, -30.8% (active); in the assay with HT29 colon it was -51.1% (active); in the assay with SNB-75 CNS, 39.3%. The growth in the assay on SNB-19 CNS is -5.76% (active); in the assay with U251 CNS, -46.6% (active); in the assay on PC-3 prostate it was -8.32% (active); in the assay on SK-MEL-5 melanoma, -97.5% (active); in the assay with LOX IMVI melanoma, -61% (active); in the assay on SK-MEL-28 melanoma, 5.1% (active). Moreover, the growth with SK-MEL-2 melanoma is -57.3% (active).
As for `Cc1cccc2c(NCCN(C)C)c3cccc(C(=O)NCCN(C)C)c3nc12`, the growth with K-562 leukemia was -24.5% (active); with MALME-3M melanoma it was 7.06% (active); in the assay on MDA-MB-231 breast, 5.41% (active); in the assay on RXF 393 renal, 8.33% (active); in the assay on SF-268 CNS it was 11.3%; in the assay with SF-295 CNS it was 7.5% (active). Besides, the growth with SF-539 CNS was 11.6%; in the assay with UACC-257 melanoma, -20.6% (active); with M14 melanoma, 11.7%; with HCT-15 colon, -46.5% (active); with HT29 colon it was -43.7% (active); in the assay on SNB-75 CNS, -24.7% (active). Further, the growth was 14.5% with SNB-19 CNS; -43% (active) in the assay on U251 CNS; -31% (active) in the assay on PC-3 prostate; 3.71% (active) with SK-MEL-5 melanoma; 20.8% with UACC-62 melanoma; -61.9% (active) in the assay with LOX IMVI melanoma. Besides, in the assay with SK-MEL-2 melanoma, the growth is -6.23% (active).
Regarding `Cn1c(N)c(N=Nc2ccc(S(=O)(=O)Nc3nccs3)cc2)c(=O)n(C)c1=O`, the growth in the assay on K-562 leukemia is 90.2%; with MALME-3M melanoma it was 86.8%; with MDA-MB-231 breast it was 111%; with RXF 393 renal, 130%; with SF-268 CNS, 103%; in the assay on SF-295 CNS it was 91%. Moreover, the growth with SF-539 CNS is 98.3%; in the assay on UACC-257 melanoma it was 95.6%; in the assay on M14 melanoma, 101%; with HCT-15 colon, 110%; with HT29 colon, 107%; in the assay on SNB-75 CNS it was 94.1%. The growth in the assay with SNB-19 CNS is 104%; with U251 CNS, 99.2%; with PC-3 prostate it was 90.5%; with SK-MEL-5 melanoma, 104%; with UACC-62 melanoma it was 106%; in the assay with LOX IMVI melanoma, 89.4%. The growth in the assay on SK-MEL-2 melanoma was 92.4%.
As for `CCCCCCCCCCCCCCCCCCOCC(COCCOCC[N+]1(CCCCCC(=O)[O-])CCCC1)Oc1ncccn1` (configuration not stated), the growth in the assay with K-562 leukemia was 19.8%; in the assay with MALME-3M melanoma, 82.9%; in the assay on MDA-MB-231 breast, 51.9%; with RXF 393 renal, 28.3%; in the assay on SF-268 CNS it was 32.6%; with SF-295 CNS, 26.9%. For the same compound, the growth was 36.8% in the assay with SF-539 CNS; 45.5% with UACC-257 melanoma; 30% in the assay on M14 melanoma; 56.3% in the assay with HCT-15 colon; 22.7% with HT29 colon; 6.6% (active) in the assay with SNB-75 CNS. The growth in the assay on SNB-19 CNS is 18.5%; in the assay with U251 CNS, 8.23% (active); in the assay with PC-3 prostate it was 0.371% (active); with SK-MEL-5 melanoma it was 45.3%; with UACC-62 melanoma, 54.4%; in the assay on LOX IMVI melanoma, 39.9%. The growth in the assay with SK-MEL-2 melanoma is 70.3%.
Take `CCCCC/C=C/C(=O)CCc1ccc(O)c(OC)c1`: the growth with K-562 leukemia was 59.9%; in the assay with MALME-3M melanoma, 23%; in the assay with MDA-MB-231 breast, 79.3%; in the assay with RXF 393 renal, 74.6%; in the assay with SF-268 CNS it was 86.9%; in the assay with SF-295 CNS, 96.4%. The growth in the assay with SF-539 CNS is 90.1%; in the assay on UACC-257 melanoma, 91.9%; with M14 melanoma it was 80.7%; with HCT-15 colon it was 88.2%; with HT29 colon, 93.1%; in the assay with SNB-75 CNS it was 63%. For the same compound, the growth in the assay on SNB-19 CNS is 87.1%; with U251 CNS it was 79.6%; in the assay with PC-3 prostate, 55.8%; in the assay with SK-MEL-5 melanoma, 97.7%; in the assay with UACC-62 melanoma, 83.1%; in the assay on LOX IMVI melanoma, 23.7%. In addition, in the assay with SK-MEL-2 melanoma, the growth is 121%.

These data come from PubChem BioAssay (NCI).
